Screening data from PubChem.
VDR inh = vitamin D3 receptor (human) inhibition; P11473; Potency, µM, without a hit: max response, negative = inhibition, hits mostly inhibitors; 0.93% of 400,000 active; VDR-SRC2-3 peptide fluorescence polarization, 2 h; further: on the % scale 0 is the no-effect control and ±100 the full control effect
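Compounds are added to VDR with labelled SRC2-3 coactivator peptide and held 2 h at room temperature. Inhibition of the VDR–peptide interaction is then read as a change in fluorescence polarization.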
KAT2A inh = blocks human GCN5L2 histone acetyltransferase; 0.21% of 390,000 active; Potency, µM (highest dose often 58.9 µM), without a hit: at the highest dose activity change, negative = inhibition, actives largely listed as inhibitors; GCN5L2 HAT assay, ThioGlo1 CoA-SH fluorescence; further: on the % scale 0 is the no-effect control and ±100 the full control effect
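ThioGlo1-coupled HAT assay: 20nM GCN5L2, 70uM acetyl-CoA, 75uM H3(1-25) peptide, pH 7.5. Fluorescence read at 340/540nm at start and after 20 min at room temperature.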
TSG101-PTAP inh = blocks PTAP/TSG101 interaction to inhibit HIV-1 budding; Q99816; Fluorescence polarization, FITC-PTAP peptide / Tsg101 binding; Potency, µM (titrated, usually from 115 µM), for inactives: top-dose activity change, negative = inhibition, hits mostly inhibitors; 340,000 tested, under 10 active; active means well fitted inhibition curve with a large enough effect in the main read-out, with a control signal flat, not every such curve was filed as active; inconclusive means small, poorly fitted or top-dose-only effect, or effect the other way, or a change in a side signal; inactive means no such curve, though single readings can be large or run the other way; further: % of control where 0% means no effect
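Fluorescence anisotropy tracks displacement of a FITC-tagged PTAP peptide (50 nM) from the Tsg101 binding domain (10 uM), following a 20 min room-temperature incubation at pH 7.5.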
USP1-UAF1 inh = USP1/UAF1 (human) deubiquitinase inhibition | O94782 | recombinant USP1/UAF1, Ub-Rhodamine cleavage fluorescence | Potency, µM (doses to about 57.1 µM), inactives show top-dose activity change, negative = inhibition, usual class: inhibitors | 0.23% of 390,000 active; further: on the % scale 0 is the no-effect control and ±100 the full control effect; nearly all actives have a fitted effect of over 60% in size
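1 nM enzyme complex + cpd, 15 min RT; start with Ub-Rho 150nM final; kinetic fluorescence ex 480/em 540, 6 reads q60 s. Buffer 50mM HEPES pH 7.8, 0.5mM EDTA, 0.1 mg/ml BSA, 1mM TCEP, 0.01% Tween-20.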
PLK1 PBD block = inhibitors of human PLK1 polo-box domain binding | AID 720504 | Plk1 PBD binding of FITC phosphopeptide, fluorescence polarization | Potency, µM, for inactives: max response, negative = inhibition, actives largely listed as inhibitors | P53350 | 2.8% of 360,000 active; further: series mostly up to about 57 µM; on the % scale 0 is the no-effect control and ±100 the full control effect; nearly all actives have a fitted effect of over 65% in size
Target sequence (P53350 whole entry, looked up, the tested form may be a part): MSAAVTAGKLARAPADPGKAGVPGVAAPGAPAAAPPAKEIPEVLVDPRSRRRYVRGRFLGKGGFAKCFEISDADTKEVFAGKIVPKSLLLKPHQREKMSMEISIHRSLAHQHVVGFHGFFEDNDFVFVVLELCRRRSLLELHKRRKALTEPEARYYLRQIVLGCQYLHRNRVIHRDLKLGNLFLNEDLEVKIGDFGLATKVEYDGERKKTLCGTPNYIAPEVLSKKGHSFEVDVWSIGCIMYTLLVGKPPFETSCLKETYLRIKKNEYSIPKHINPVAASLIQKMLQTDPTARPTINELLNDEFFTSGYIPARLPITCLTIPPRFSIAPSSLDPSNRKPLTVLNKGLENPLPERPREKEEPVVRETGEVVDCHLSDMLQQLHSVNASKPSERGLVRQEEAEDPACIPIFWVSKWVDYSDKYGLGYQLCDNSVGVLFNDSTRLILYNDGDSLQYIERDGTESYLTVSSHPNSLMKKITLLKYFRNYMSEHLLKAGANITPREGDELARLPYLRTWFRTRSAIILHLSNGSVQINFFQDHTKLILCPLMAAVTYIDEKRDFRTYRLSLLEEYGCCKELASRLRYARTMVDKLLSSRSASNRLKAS
The depositor's hits bear a star; u = inconclusive; x = no result shown; [ ] = another dose, or the depositor's remark. Hits are enriched below; roughly 3% of the tested compounds scored in any of these assays. Unless noted, the call rests on the fitted dose curve; in most records, active means well fitted curve in the direction sought with a large enough effect; inconclusive means small, poorly fitted or top-dose-only effect, or another doubt; inactive means no such curve, though single readings can be large; an effect the other way counts as inactive or inconclusive. Potency means the concentration at half of the fitted maximal effect.

SMILES	VDR inh	KAT2A inh	TSG101-PTAP inh	USP1-UAF1 inh	PLK1 PBD block
C=CCCC1CN(CCCC)S(=O)(=O)c2c(F)cccc2O1 (stereo unspecified)	89µM*	x	-7%	-11%	21µM*
Cc1ccc(CCNC(=O)c2sc3nc4n(c(=O)c3c2C)CCC4)cc1	u	-1%	-3%	-10%	11µM*
COc1ccc(OC)c(/C=C2\N=C(c3ccccc3)OC2=O)c1	-1%	-19%	u	u	12µM*
Cc1c(N=C2C=CC(=O)c3ccccc32)c(=O)n(-c2ccccc2)n1C	u	-20%	-2%	32µM*	19µM*
COc1cc(-c2nnc3sc(Cc4ccccc4)nn23)cc(OC)c1OC	-16%	6%	-9%	-10%	27µM*
Cc1cc(NS(=O)(=O)c2ccc(NC(=O)COc3ccccc3Br)cc2)no1	-3%	-4%	x	-15%	x
C=C1c2cccc(O)c2C(O)=C2C(=O)[C@]3(O)C(O)=C(C(N)=O)C(=O)[C@@H](N(C)C)[C@@H]3[C@@H](O)[C@H]12	-7%	-12%	1%	u	u
COc1ccc(N(C(C)C(=O)NN=C2CCCCCCC2)S(C)(=O)=O)cc1 (stereo unspecified)	-7%	-6%	-2%	-2%	27µM*
O=C(/C=C/c1ccccc1)NC(NC(=S)Nc1ccc(Cl)cc1)C(Cl)(Cl)Cl (stereo unspecified)	u	-11%	-7%	-11%	27µM*
CCc1ccc(OCc2ccc(C(=O)OC)o2)cc1	27%	-2%	-7%	-8%	-17%
COCC(=O)Nc1ccc(N2CCOCC2)c(S(=O)(=O)Nc2ccccc2OC)c1	u	-17%	-1%	-2%	11µM*
Nc1ccccc1C(=O)NCc1ccccc1	u	-4%[0.501 µM]	0%	-8%	3.8µM*
COc1ccc(CCN2C(=O)CN(C3CCCCCC3)C(=O)C2c2ccc(C)cc2)cc1OC (stereo unspecified)	0%	-6%	x	-17%	x
O=C1C(Nc2ccccc2)=C/C(=N/S(=O)(=O)c2cccs2)c2ccccc21	-14%	-5%	1%	2.5µM*	-24%
CCc1ccccc1NC(=O)[C@H](Cc1ccccc1)N1Cc2ccccc2C1=O	-14%	-1%	x	-22%	x
CN(C)c1ccc(C(=S)N2CCN(c3ccccc3)CC2)cc1	13%	-7%	-1%	-7%	-5%
O=C(COc1ncnc2ccccc12)N1CCN(S(=O)(=O)c2ccc(Cl)cc2)CC1	-10%	-12%	-6%	-14%	30µM*
Cn1c(=S)[nH]c2cc(C(=O)N3CCN(C(=O)c4ccccc4)CC3)ccc2c1=O	-8%	x	x	x	x
CCOC(=O)CCCCN(Cc1ccccc1F)S(=O)(=O)c1ccc(F)c(C(=O)Nc2cc(Cl)cc(Cl)c2)c1	-10%	-18%	x	-18%	x
COC1=CC(=O)C(O)=C/C1=C\C=C\c1ccccc1	2.8µM*	-15%	x	x	x
Cc1ccc2nc(/C(C#N)=C\c3ccc([N+](=O)[O-])o3)[nH]c2c1	22%	3%	-2%	-23%	-7%
Cc1cccc(C)c1NS(=O)(=O)c1ccc2c(c1)[C@H]1C=CC[C@H]1[C@@H](c1ccc(Cl)cc1)N2	-21%	-15%	x	3%	x
Cc1cc(C)n2nc(CC(=O)NCc3ccc(F)cc3)nc2n1	-26%	-1%	-5%	-16%	27µM*
COc1ccc(CN2CCNC(=O)C2CC(=O)N(C)Cc2nccs2)cc1OC (stereo unspecified)	17%	-5%	-2%	-28%	-4%
CCn1c(N)c(C(=O)NCCCOC)sc1=S	u	-11%	-4%	-8%	21µM*
SMILES	VDR inh	KAT2A inh	TSG101-PTAP inh	USP1-UAF1 inh	PLK1 PBD block
COc1ccc(-c2noc(-c3ccc(NCc4ccccc4OC)c([N+](=O)[O-])c3)n2)cc1	3%	0%	x	-19%	x
CCOC(=O)c1sc(=S)n(CC)c1NC(=O)c1ccccc1	0%	-3%	0%	-14%	-4%
CCC(=O)N1c2ccccc2NC2=C(C(=O)CC(c3ccco3)C2)C1c1ccco1 (stereo unspecified)	-4%	-8%	-3%	-14%	-5%
NS(=O)(=O)c1ccc(CCNC(=O)CNS(=O)(=O)c2cccc(Br)c2)cc1	-29%	5%	-1%	-19%	5.3µM*
Cc1ccc(C(C2C(=O)CC(C)(C)CC2=O)C2C(=O)CC(C)(C)CC2=O)s1	40µM*	-4%	-9%	-9%	2.7µM*
O=C(CCc1cn(Cc2ccc(F)cc2)c2ccccc12)NCCc1ccc(Cl)cc1	12%	-4%	x	-17%	x
Cc1nnc(N2CCc3ccccc3C2)[nH]c1=O	-17%	-3%	-1%	-18%	30µM*
O=C(COc1ccc2c(-c3ccccc3)cc(=O)oc2c1)NCc1ccccn1	4%	-9%	1%	5%	-1%
CC(C(=O)NC1CCCCC1)N1CCN(C)CC1 (stereo unspecified)	-7%	-9%	-2%	-11%	30µM*
CSc1nn(Cc2cccc(Cl)c2)c(N(C(C)=O)C(C)=O)c1S(=O)(=O)c1ccccc1	-5%	-6%	x	-25%	x
COCCNC(=O)CCCn1c(SCC(=O)c2ccc(F)cc2)nc2c(sc3ccccc32)c1=O	15%	2%	x	0%	x
O=C1/C(=C/c2ccc(O)c(O)c2)SC(=S)N1Nc1ccccc1	12%	-29%	9%	u	8%
Nc1[nH]n(-c2ccccc2)c(=O)c1N=Nc1ccccc1	8%	-4%	-2%	-9%	-8%
Cc1cc(=O)n2nc(-c3ccccc3)sc2c1C#N	u	-4%	-5%	2%	21µM*
COc1ccc(C(C[N+](=O)[O-])c2c(-c3ccccc3)cc3ccccn23)c(OC)c1 (stereo unspecified)	71µM*	-10%	-2%	-20%	-14%
CCNC(=O)c1sc(=S)n(CC)c1N	-9%	-15%	-3%	-22%	27µM*
COc1ccc(NC(=O)c2c(NCc3cccs3)sc3c2CCCC3)cc1	-5%	-3%	x	3%	x
O=C1OCCC1Sc1nnc2c(n1)[nH]c1ccccc12 (stereo unspecified)	1%	x	x	x	x
NC(=S)c1csc(CCNC(=O)c2ccccc2)n1	x	x	x	-20%	1%
c1cncc(-c2nn3c(Cn4nnc5ccccc54)nnc3s2)c1	u	-2%	-4%	-5%	17µM*
Nc1ccc(-c2cc3ccccc3oc2=O)cc1	-5%	-16%	0%	-1%	-17%
Cc1cccc(-c2nc3nc(C)cc(NCc4ccccc4Cl)n3n2)c1	9%	-2%	x	u	x
CCCCC/C=C\C/C=C\C/C=C\C/C=C\CCCC(=O)C(F)(F)F	28µM*	-18%	x	x	x
COC(=O)[C@@]1(C)[C@H]2C(=O)N(Cc3ccccc3)C(=O)[C@H]2[C@H]2CN=C(SCc3ccccc3)N21	-13%	-11%	2%	-21%	-18%
CCCCNC(=O)CCCn1c(=O)c2ccccc2n(Cc2cccc(Cl)c2)c1=O	2%	-11%	x	-4%	x
